Reference: PubChem BioAssay (NCI)
Compounds without any hit were thinned out: in the full panel of roughly 79,000, 15% have a hit. Activity calls are given as the source filed them. Cut-off read from the data, not from the text of the source: active = growth inhibition above about 70%; inactive = the rest. Where a SMILES comes first, the peptide text is derived from it. Bridges are numbered along the chain shown (N, C = ends). [ ]: non-standard residue; d: D form. The star is where a group is joined. Cbz = O=C(OCc1ccccc1)*; Aib = CC(C)(N)C(=O)O; OBn = c1ccc(CO*)cc1; βAla = NCCC(=O)O

Key:
[1] = NCI Yeast Anticancer Drug Screen. Data for the rad50 strain (AID 155);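 note: 0% = growth of vehicle-only cultures of the same strain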; settings: S. cerevisiae rad50 strain growth inhibition; at 50.0 µM; hits give high values
Summary of the method: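 Genetically altered yeast (DNA repair pathway); compound treatment; growth inhibition vs vehicle ctrl.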

[2] = NCI Yeast Anticancer Drug Screen. Data for the mec2-1 strain (AID 157); settings: S. cerevisiae mec2-1 strain, at 50.0 µM, hits give high values
Summary of the method: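 Compounds were applied to mec2-1 yeast cells. Their growth was then compared with that of vehicle-treated cultures to give growth inhibition.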

[3] = NCI Yeast Anticancer Drug Screen. Data for the sgs1 mgt1 strain (AID 161);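 note: 0% = growth of cultures given vehicle only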; settings: S. cerevisiae sgs1 mgt1 strain, at 50.0 µM, hits give high values
Summary of the method: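 Compounds are added to genetically altered yeast, and growth is compared with cultures given vehicle alone to give percent inhibition.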

[4] = NCI Yeast Anticancer Drug Screen. Data for the cln2 rad14 strain (AID 165);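 note: 0% = growth equal to vehicle treated cultures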; settings: S. cerevisiae cln2 rad14 strain, at 50.0 µM, hits give high values
Summary of the method: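 Strain: cln2 rad14 yeast, altered in cell cycle control and DNA damage repair. Read-out: growth inhibition vs vehicle.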

[5] = NCI Yeast Anticancer Drug Screen. Data for the bub3 strain (AID 167); settings: S. cerevisiae bub3 mutant strain, at 50.0 µM, hits give high values
Summary of the method: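 Yeast carrying a defined mutation is treated with each compound, and growth is compared with that of vehicle-exposed cells to give inhibition.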

[6] = NCI Yeast Anticancer Drug Screen. Data for the mlh1 rad18 strain (AID 175); settings: S. cerevisiae mlh1 rad18 strain growth inhibition; at 50.0 µM; hits give high values
Summary of the method: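 A repair-deficient yeast strain is exposed to test compound, and growth is scored relative to vehicle-treated controls.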

Measured: growth inhibition

CC1(C)C(C#N)C1C1=C(N2CCOCC2)[C@]2(C)C(OC(=O)c3ccccc3)CC[C@@H]2C1 (stereo not given in full)
inactive: [1] -8.6% | [2] -17.2% | [3] -8.7% | [4] 7.7% | [5] 12.4% | [6] 4.15%

Cc1cc(Cc2c(F)c(F)c(Cc3cc(C)no3)c(F)c2F)on1
inactive: [1] 8.35% | [2] 5.6% | [3] 8.85% | [4] 1.1% | [5] 0.4% | [6] 18.1%

Cc1ccc(F)c2[nH]c(-c3ccccc3)cc(=O)c12
inactive: [1] 14.9% | [2] 3.45% | [3] -1.2% | [4] -5.95% | [5] 8% | [6] 12%

COC(=O)c1nc(N)nc(N)c1[N+](=O)[O-]
inactive: [1] -8.45% | [2] -17.7% | [3] -22.6% | [4] -15.2% | [5] -4.05% | [6] -14.9%

O=C1Nc2ncnc(Cl)c2Cc2ccccc21
inactive: [1] -2.6% | [2] -6.9% | [3] -0.75% | [4] -12.9% | [5] -6.15% | [6] -12.1%

C=CCCCCC1CCC2CCC(CCCCC=C)N12 (stereo not given)
inactive: [1] 40.8% | [2] 28.4% | [3] 38.6% | [4] 42.5% | [5] 49.4% | [6] 35.9%

CC1(C)OCC(C2OC3OC(C)(C)OC3C2O)O1 (stereo not given)
inactive: [1] 4% | [2] 15.2% | [3] 10.5% | [4] -15.8% | [5] 11.7% | [6] 7.9%

C=C(Nc1ccc([N+](=O)[O-])cc1[N+](=O)[O-])c1c/c(=N\NC(N)=S)c2ccccc2o1
inactive: [1] 25.1% | [2] -16% | [3] -3.85% | [4] 15.6% | [5] 16.4% | [6] 6.45%

COc1cc(C(=O)OC2CC3CN(CCc4c[nH]c5ccccc45)CC3CC2OC)cc(OC)c1OC (stereo not given)
inactive: [1] 5.9% | [2] 3.25% | [3] 28.4% | [4] 32.9% | [5] 5.05% | [6] 45.7%

C1CC2CC1C13OC1C1(CC1)C1OC213 (stereo not given)
inactive: [1] -4.5% | [2] 11.6% | [3] -40.5% | [4] -28.4% | [5] -20.2% | [6] -45.5%

C=C1C(=O)OC2/C=C(\C)C(OC(C)=O)C3OC3C(C)(O)CC(OC(=O)/C(C)=C/C)C12 (stereo not given)
inactive: [1] 3.35% | [2] 2.2% | [3] -15.4% | [4] -5.2% | [5] -29.7% | [6] -13.1%

CCOC(=O)C1=C(C)NC(C)=C(C(=O)OCC)C1c1c(C)noc1C
inactive: [1] 19.6% | [2] 18.6% | [3] 60.7% | [4] 19.3% | [5] 6.95% | [6] 61.4%

ClC12CCC(Cl)(CC1)CC2
inactive: [1] 10.5% | [2] 0.65% | [3] -3.95% | [4] -50.6% | [5] -10.7% | [6] -7.95%

O=C1CC(NC(=O)c2ccccc2)C(=O)O1 (stereo not given)
inactive: [1] -5.75% | [2] 3.4% | [3] 18.8% | [4] -31.1% | [5] 4.3% | [6] -21.4%

CC(=O)Nc1ccc(/C=C2/C(=O)ON=C2C)cc1
inactive: [1] 6.75% | [2] 6.6% | [3] 6% | [4] 11.8% | [5] 3.95% | [6] 13.4%

COc1cc(NCCCCC2CCCCN2)c2ncccc2c1 (stereo not given)
inactive: [1] 15.7% | [2] 2% | [3] 39% | [4] -11.4% | [5] 55.5% | [6] 48.8%

COc1ccccc1C(O)C(C)(C)C (stereo not given)
inactive: [1] 50.9% | [2] 2.45% | [3] 7.5% | [4] 8.9% | [5] 8.4% | [6] 28.9%

CC(=O)C1=C(O)C(Cc2ccccc2)NC1=O (stereo not given)
inactive: [1] 11.9% | [2] -0.2% | [3] 1.95% | [4] -37.1% | [5] -18.4% | [6] 10.7%

Cc1cccc(C(O)(c2cccc(C)c2)C2(O)CCCCC2)c1
inactive: [1] -9.45% | [2] -0.45% | [3] -0.9% | [4] 21.2% | [5] 1% | [6] 6.9%

O=C(/C=C/c1ccc(O)cc1)c1ccc(O)cc1
inactive: [1] -30% | [2] -13.7% | [3] -37.8% | [4] 0.15% | [5] -2.9% | [6] -20.6%

CCCCCCC(C)CC(=O)O (stereo not given)
inactive: [1] -4.7% | [2] -3.85% | [3] 0% | [4] -59% | [5] -7.2% | [6] -21%

CCC(=O)Cc1cnccn1
inactive: [1] -47.1% | [2] -32.5% | [3] -12.3% | [4] -10.1% | [5] -9.15% | [6] -12.4%

[B-]([C+]1CCCCC1)N1C=CC=CC1
inactive: [1] 1.2% | [2] 1.4% | [3] 15.7% | [4] -4.75% | [5] 4.95% | [6] -2.1%

CC1(C)NC(=O)C(NC(=O)C(CC(=O)OCc2ccccc2)NC(=O)OCc2ccccc2)CCCCNC(=O)CCNC1=O (stereo not given) (Cbz-D(OBn)K[Aib][βAla]; lactam 2-C; configuration not given here)
inactive: [1] -0.7% | [2] -11.6% | [3] -7.95% | [4] 20.4% | [5] -2.35% | [6] 1.3%

CCCC1(C(OC)OC)NC(=O)N(Cc2ccccc2)C1=O (stereo not given)
inactive: [1] 4.45% | [2] -5.15% | [3] 5.15% | [4] -19.7% | [5] -2.1% | [6] 4.75%

CCO/N=C(\N)c1ccccc1
inactive: [1] -8.4% | [2] 1.75% | [3] -2.5% | [4] -18.9% | [5] 0.95% | [6] 3.25%

NC(=O)Cc1c[nH]c2ccccc12
inactive: [1] 39.7% | [2] -3.95% | [3] 14.3% | [4] -37.2% | [5] 33.4% | [6] 48.6%

CC1CC2(CCC1OCc1ccccc1)OCCO2 (stereo not given)
inactive: [1] 0.25% | [2] -6.85% | [3] -2.3% | [4] 2.2% | [5] 13.3% | [6] -1.7%

CC(=O)c1ccc[cH-]1.[Fe+2].c1cc[cH-]c1
inactive: [1] 13.5% | [2] 9.75% | [3] 12.9% | [4] 4.25% | [5] 23.2% | [6] 11.3%

CCN(CC)CCOc1ccc(N2Cc3cc(OC)c(OC)cc3C2=O)cc1
inactive: [1] -11.9% | [2] -7.45% | [3] -4.2% | [4] 13.5% | [5] 8.6% | [6] -13.8%

C(=N/OCc1ccccc1)/c1ccncc1
inactive: [1] 45% | [2] 27.6% | [3] 45.7% | [4] 30.2% | [5] 47.4% | [6] 46.9%

CC(=O)OC1CCC2C(C)(CCC3C2(C)CCC2(C)C4CC(C)(C)CCC4(C)CCC32C)C1C (stereo not given)
inactive: [1] -15.1% | [2] -6.25% | [3] -11.8% | [4] -38.1% | [5] -0.05% | [6] -11.8%

COC(=O)c1ccc(N=NN(C)COC(C)=O)cc1
inactive: [1] 27.4% | [2] 12% | [3] 11.2% | [4] 18.5% | [5] 10.2% | [6] 18.8%

CC(/C=C/c1ccccc1)=N\O
inactive: [1] 9.4% | [2] 7.2% | [3] -1.4% | [4] 28.8% | [5] 3.45% | [6] 1.95%

CC1(C)OC(C(CCl)OS(C)(=O)=O)C(C(CCl)OS(C)(=O)=O)O1 (stereo not given)
inactive: [1] 4.2% | [2] -6.1% | [3] -5.7% | [4] 24.9% | [5] -3.5% | [6] 6.95%

CCCCCCCCCCCCCCCCCCn1cnc2ncnc(Cl)c21
active: [5] 96.5%
inactive: [1] 6.95% | [2] 5.6% | [3] 8.15% | [4] 55.3% | [6] 32.7%

C=CCN1C(=O)C(c2ccccc2)(c2ccccc2)NC1=S
inactive: [1] 1.7% | [2] -32.9% | [3] -32.1% | [4] -20.1% | [5] -30.6% | [6] -41.1%

Cc1cccc2c(NCCC[N+](C)(C)[O-])c3c([N+](=O)[O-])ccc(C)c3nc12
inactive: [1] 54.1% | [2] -14.3% | [3] 43.8% | [4] 2.8% | [5] -3.1% | [6] 43%

COC(=O)COc1ccc(Cl)cc1C(=O)O
inactive: [1] 23.5% | [2] 6.1% | [3] 9.8% | [4] -11.8% | [5] 27.5% | [6] 17.1%

CC1=C(CO)C(=O)O[C@@H]([C@@H](C)[C@H]2CC[C@H]3[C@@H]4C[C@@H](O)[C@@]5(O)CC=CC(=O)[C@]5(C)[C@H]4CC[C@]23C)C1
inactive: [1] -6.5% | [2] -7.15% | [3] -17.7% | [4] -9.55% | [5] -36.2% | [6] -77.1%
